Reference: PubChem BioAssay (NCATS)
Results filed as inconclusive are left out. Activity calls are given as the source filed them. Unless noted, the call rests on the fitted dose curve; in most records, active means well fitted curve in the direction sought with a large enough effect; inconclusive means small, poorly fitted or top-dose-only effect, or another doubt; inactive means no such curve, though single readings can be large; an effect the other way counts as inactive or inconclusive.

What was measured:
[1] = target: Muscarinic acetylcholine receptor M1 (Rattus norvegicus) (UniProt P08482); experiment: qHTS Assay for Antagonists of Acetylcholine Muscarinic M1 Receptor: Measurement of IP-One Response (AID 944); further: nearly all actives have a fitted effect of over 75% in size
Procedure, shortened: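 CHO cells stably expressing rat M1, pretreated 10 min with compound, then stimulated 30 min with carbachol at EC80 (200 nM) in LiCl-containing buffer pH 7.4; IP1 accumulation read by HTRF competition (665/620 nm).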

[2] = target: Pyruvate kinase (Leishmania mexicana) (UniProt Q27686); experiment: qHTS Validation Assay for Inhibitors of Leishmania Mexicana Pyruvate Kinase (AID 945)
Procedure, shortened: (§1)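 The enzyme is a highly purified E451W mutant of LmPYK used at 0.2 nM. It converts 0.5 mM PEP and 0.1 mM ADP over 1 h at room temperature; product ATP is quantified by luciferase luminescence relative to DMSO controls.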

[3] = target: Pyruvate kinase PKM (Homo sapiens) (UniProt P14618); experiment: qHTS Assay for Activators of Human Muscle Pyruvate Kinase (AID 954; active means well fitted curve in the direction sought with a large enough effect, not every such curve was filed as active)
Procedure, shortened: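 Human PKM2 activity is measured as ATP generation, detected by luciferase-coupled luminescence. The enzyme (0.1 nM) acts on 0.5 mM PEP and 0.1 mM ADP for 1 h at ambient temperature; data are normalized to uninhibited and full-inhibition wells.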

[4] = target: Muscarinic acetylcholine receptor M1 (Rattus norvegicus) (UniProt P08482); experiment: qHTS Assay for Antagonists of Acetylcholine Muscarinic M1 Receptor: Kinetic Measurement of Intracellular Calcium Response (AID 943); further: series mostly up to about 35 µM; nearly all actives have a fitted effect of over 75% in size
Procedure, shortened: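 CHO cells expressing rat M1 receptor, Fluo-4 loaded, preincubated 10 min with compound, then stimulated with EC80 carbachol (100 nM final). Kinetic calcium fluorescence over 4 min; response taken as peak over basal signal.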

[5] = Confirmation and Secondary Assay for Modulators of Hemoglobin Beta Chain Splicing at IVS2 705 locus (AID 930);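 further: HeLa cells stably expressing the EGFP-705 splicing reporter; GFP fluorescence per well restored by corrected splicing of the IVS2-705 intron in EGFP; series mostly up to about 46 µM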
Procedure, shortened: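 Splice-correction reporter: EGFP cDNA split by beta-globin intron 2 bearing the 705 mutation, stably in HeLa. Compound incubation 2 days, 37C; fluorescent objects 5-250 µm summed per well.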

[6] = MultiTox-Fluor Cytotoxicity Assay - LYMP1-001 - Dead Cells (AID 946)
Procedure, shortened: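 Cytotoxicity as increased dead-cell protease fluorescence (bis-AAF-R110, 485/520 nm), read 60 min after MultiTox-Fluor reagent. Human lymphoblastoid line exposed 16 h; Hill-fitted AC50, with DMSO as 0% and 15 uM tetraoctylammonium bromide as 100%.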

[7] = MultiTox-Fluor Cytotoxicity Assay - LYMP1-001 - Live Cells (AID 947)
[8] = MultiTox-Fluor Cytotoxicity Assay - LYMP1-002 - Live Cells (AID 955);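 further: cells exposed to compound for 16 hours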
Procedure, shortened: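 Human lymphoblastoid LYMP1-002 cells, 2500/well, treated 16 h at 37 C in complete medium. Live-cell protease activity via GF-AFC fluorescence (Ex/Em 405/510) after 60 min reagent incubation; AC50 from Hill fits.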

[9] = target: Pyruvate kinase (Leishmania mexicana) (UniProt Q27686); experiment: qHTS Validation Assay for Activators of Leishmania Mexicana Pyruvate Kinase (AID 959)
Procedure, shortened: as §1

Measured: Potency

Sequence of Pyruvate kinase (Leishmania mexicana) (Q27686 2-499 E452W): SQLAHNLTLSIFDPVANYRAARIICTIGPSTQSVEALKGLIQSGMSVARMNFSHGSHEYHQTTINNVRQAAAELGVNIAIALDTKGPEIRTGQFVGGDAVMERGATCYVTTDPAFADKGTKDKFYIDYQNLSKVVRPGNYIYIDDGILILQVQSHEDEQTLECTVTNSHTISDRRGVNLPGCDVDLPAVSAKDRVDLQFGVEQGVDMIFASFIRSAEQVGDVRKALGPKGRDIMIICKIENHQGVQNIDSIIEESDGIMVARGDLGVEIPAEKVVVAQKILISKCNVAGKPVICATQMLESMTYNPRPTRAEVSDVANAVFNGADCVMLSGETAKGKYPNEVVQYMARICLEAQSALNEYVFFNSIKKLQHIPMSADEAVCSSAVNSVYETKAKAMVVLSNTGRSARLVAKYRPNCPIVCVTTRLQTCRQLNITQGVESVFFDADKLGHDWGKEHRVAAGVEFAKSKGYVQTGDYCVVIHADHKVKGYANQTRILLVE
Sequence of Muscarinic acetylcholine receptor M1 (Rattus norvegicus) (P08482 whole entry, looked up): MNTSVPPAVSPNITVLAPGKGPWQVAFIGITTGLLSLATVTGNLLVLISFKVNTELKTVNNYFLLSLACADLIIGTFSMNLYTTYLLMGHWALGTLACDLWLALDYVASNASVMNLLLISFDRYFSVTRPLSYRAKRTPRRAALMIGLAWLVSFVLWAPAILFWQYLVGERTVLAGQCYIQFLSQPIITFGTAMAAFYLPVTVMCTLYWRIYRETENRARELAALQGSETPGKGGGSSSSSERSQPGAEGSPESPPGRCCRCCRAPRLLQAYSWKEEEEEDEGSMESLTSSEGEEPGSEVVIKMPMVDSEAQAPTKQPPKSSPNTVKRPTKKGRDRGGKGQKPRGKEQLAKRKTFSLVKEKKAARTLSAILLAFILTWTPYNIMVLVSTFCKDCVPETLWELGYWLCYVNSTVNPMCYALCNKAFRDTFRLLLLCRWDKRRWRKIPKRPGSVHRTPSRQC
Sequence of Pyruvate kinase PKM (Homo sapiens) (P14618 whole entry, looked up): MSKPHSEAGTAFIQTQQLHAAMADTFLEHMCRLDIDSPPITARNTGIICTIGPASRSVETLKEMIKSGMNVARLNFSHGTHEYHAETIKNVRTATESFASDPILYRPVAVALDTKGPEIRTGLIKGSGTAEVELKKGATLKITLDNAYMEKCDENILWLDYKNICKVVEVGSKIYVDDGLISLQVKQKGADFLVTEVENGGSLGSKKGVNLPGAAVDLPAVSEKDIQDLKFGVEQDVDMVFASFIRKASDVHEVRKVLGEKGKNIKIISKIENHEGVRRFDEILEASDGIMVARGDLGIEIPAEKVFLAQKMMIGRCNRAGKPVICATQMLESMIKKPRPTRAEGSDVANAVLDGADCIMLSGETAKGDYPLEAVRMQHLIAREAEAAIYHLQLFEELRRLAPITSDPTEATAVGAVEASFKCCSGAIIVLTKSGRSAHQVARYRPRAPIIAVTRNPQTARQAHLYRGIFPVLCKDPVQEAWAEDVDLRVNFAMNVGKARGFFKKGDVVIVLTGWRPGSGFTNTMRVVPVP

NCCNC(=O)c1ncsc1-c1cccc(F)c1
inactive: [1] | [2] | [3]

N#C/C(=C\c1ccc(O)c(O)c1)C(=O)c1ccc(O)c(O)c1
inactive: [4] | [2] | [3]

N#C/C(=C\c1ccc(O)c(O)c1)C(=O)NCc1ccccc1
inactive: [4] | [2] | [3]

N#C/C(=C\c1c[nH]c2ccccc12)C(=O)c1ccc(O)c(O)c1
inactive: [4] | [1] | [2] | [3]

C[C@@H](NC(=O)/C(C#N)=C/c1ccc(O)c(O)c1)c1ccccc1
inactive: [4] | [1] | [2] | [3]

COc1cc(OC)c(/C=C2/C(=O)Nc3ccccc32)c(OC)c1
inactive: [2] | [3]

CC(C(=O)O)c1ccc2c(c1)[nH]c1ccc(Cl)cc12 (stereo unspecified)
inactive: [5]

Oc1ccccc1O
inactive: [2] | [6] | [7] | [3] | [8]

NC(N)=NC(=O)c1nc(Cl)c(N2CCCCCC2)nc1N
inactive: [5] | [1] | [3] | [9]

N#C/C(=C\c1ccc(O)c(O)c1)C(=O)NCCCc1ccccc1
inactive: [4] | [2] | [3]

CCN1/C(=C/C(C)=O)Sc2ccc(OC)cc21
inactive: [4] | [1] | [2] | [3]
